Experiment [1] can be described thus: NCI Yeast Anticancer Drug Screen. Data for the rad50 strain (AID 155).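 Further: 0% = growth of vehicle-only cultures of the same strain.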 The following applies: S. cerevisiae rad50 strain growth inhibition; at 50.0 µM; hits give high values. Put shortly: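 Relative growth inhibition (compound vs vehicle) was measured in yeast with a defined repair-gene alteration.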
The nature of experiment [2]: NCI Yeast Anticancer Drug Screen. Data for the mec2-1 strain (AID 157). The following applies: S. cerevisiae mec2-1 strain, at 50.0 µM, hits give high values. In a few lines: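 Compounds were applied to mec2-1 yeast cells. Their growth was then compared with that of vehicle-treated cultures to give growth inhibition.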
A short description of experiment [3]: NCI Yeast Anticancer Drug Screen. Data for the sgs1 mgt1 strain (AID 161).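 Further: 0% = growth of cultures given vehicle only.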 The following applies: S. cerevisiae sgs1 mgt1 strain, at 50.0 µM, hits give high values. In a few lines: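 This yeast growth screen uses a strain with defined DNA-repair lesions; compound-treated growth is compared with vehicle-treated growth.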
The nature of experiment [4]: NCI Yeast Anticancer Drug Screen. Data for the cln2 rad14 strain (AID 165).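 Further: 0% = growth equal to vehicle treated cultures.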 The following applies: S. cerevisiae cln2 rad14 strain, at 50.0 µM, hits give high values. In a few lines: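 Strain: cln2 rad14 yeast, altered in cell cycle control and DNA damage repair. Read-out: growth inhibition vs vehicle.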
Experiment [5] in a line: NCI Yeast Anticancer Drug Screen. Data for the bub3 strain (AID 167). The following applies: S. cerevisiae bub3 mutant strain, at 50.0 µM, hits give high values. Put shortly:
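Screening used yeast with an engineered genetic alteration affecting cell cycle control. Compound-exposed cultures were compared with vehicle cultures, and reduced growth was taken as inhibition.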

Experiment [6] in a line: NCI Yeast Anticancer Drug Screen. Data for the mlh1 rad18 strain (AID 175). The following applies: S. cerevisiae mlh1 rad18 strain growth inhibition; at 50.0 µM; hits give high values. In a few lines:
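A repair-deficient yeast strain is exposed to test compound, and growth is scored relative to vehicle-treated controls.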

The text below walks through data of PubChem BioAssay (NCI).

The structures appear in SMILES notation. The panel holds about 79,000 compounds, 15% with a hit somewhere; the sample as a whole holds those more often. Values without a mark were called inactive. Active and inactive are the calls of the source. No stated cut-off is given here; in the data, active means growth inhibition above about 70%; inactive means the rest.

With `CC(/C=C/C1OC(=O)C=CC1C)=C\C(C)C/C=C/C(C)=C/C(CO)C(=O)C(C)C(O)C(C)C/C(C)=C/C(=O)O` (stereo not given), the growth inhibition in experiment [1] is 73.1% (active); in experiment [2] it was 62.2%; in experiment [3], 81.9% (active); in experiment [4], 62.6%; in experiment [5] it was 77.6% (active); in experiment [6], 87.4% (active).

Turning to `Cc1ccccc1/C(=C/c1ccc([N+](=O)[O-])cc1)C(=O)Nc1ccc(S(=O)(=O)F)cc1`, the growth inhibition is 97.1% (active) in experiment [1]; 95.5% (active) in experiment [2]; 96.3% (active) in experiment [3]; 96.3% (active) in experiment [4]; 96.5% (active) in experiment [5]; 97.5% (active) in experiment [6].

Regarding `CNC(=O)c1[nH]cnc1/N=N/N(C)N`, the growth inhibition was 85.2% (active) in experiment [1]; 91.8% (active) in experiment [2]; 90.5% (active) in experiment [3]; 87.9% (active) in experiment [4]; 89% (active) in experiment [5]; 89.3% (active) in experiment [6].

For `Cn1nc2ccc3nccc(NCCNCCCl)c3c2n1`, the growth inhibition in experiment [1] is 6.95%; in experiment [2], -30.8%; in experiment [3], -22.1%; in experiment [4], 2.7%; in experiment [5] it was -19.2%; in experiment [6], -20.8%.

Take `N=P(c1ccccc1)(c1ccccc1)c1ccccc1.[Cr+6].[N-]=C=S.[N-]=C=S.[N-]=C=S.[N-]=C=S.[NH2-].[NH2-]`: the growth inhibition in experiment [1] was 3.95%; in experiment [2], -2.55%; in experiment [3], -3.6%; in experiment [4], -3.35%; in experiment [5], -2.1%; in experiment [6], 0%.

Take `CCOC(=S)S.[Cu+2]`: the growth inhibition in experiment [1] is 2.55%; in experiment [2], 4.1%; in experiment [3], -2.85%; in experiment [4] it was -33.6%; in experiment [5], -36%; in experiment [6], -17.1%.

As to `CC(CCl)N1CCCCCC1` (stereo not given), the growth inhibition was -14.3% in experiment [1]; -16.8% in experiment [2]; 8% in experiment [3]; -20.8% in experiment [4]; 5.3% in experiment [5]; -6.8% in experiment [6].

Turning to `CNN(C)P(=O)(Oc1ccccc1)N(C)NC`, the growth inhibition in experiment [1] was 5.5%; in experiment [2], -7.3%; in experiment [3], -9.15%; in experiment [4], 7.9%; in experiment [5], -2.1%; in experiment [6], -5.15%.

For the compound `CCCCNC(=O)CCl`, the growth inhibition in experiment [1] is 13.4%; in experiment [2], 13.7%; in experiment [3], 9.15%; in experiment [4], -0.4%; in experiment [5], 9.3%; in experiment [6], 13.8%.

Consider `NNC(=O)Nc1ccc([N+](=O)[O-])cc1[N+](=O)[O-]`, for which the growth inhibition in experiment [1] is 63.8%; in experiment [2] it was 0%; in experiment [3], 34.7%; in experiment [4], 20.2%; in experiment [5] it was 38.4%; in experiment [6] it was 20.5%.

Consider `CC(=O)CCC(=O)O`, for which the growth inhibition in experiment [1] is -7.05%; in experiment [2], 0.55%; in experiment [3], -39.2%; in experiment [4], 16.1%; in experiment [5], -7.25%; in experiment [6] it was -19.9%.

As for `CNP1(N(C)C)=NP(NC)(N(C)C)=NP(NC)(N(C)C)=N1` (stereo not given), the growth inhibition in experiment [1] was -13.9%; in experiment [2] it was 12.9%; in experiment [3] it was -10.6%; in experiment [4], -6.85%; in experiment [5] it was 6.6%; in experiment [6], 10.4%.

`O=C(O)C(F)(F)F.O=C(O)C(F)(F)F.[C-]#[O+].[Ru].c1ccc([PH+](c2ccccc2)c2ccccc2)cc1.c1ccc([PH+](c2ccccc2)c2ccccc2)cc1`: the growth inhibition in experiment [1] is 1.5%; in experiment [2], 22.2%; in experiment [3], 21.9%; in experiment [4] it was -7.45%; in experiment [5], -14.9%; in experiment [6], 14.3%.

Turning to `CCOC(=O)/C=C/CP(=O)(OCC)OCC`, the growth inhibition in experiment [1] is 7.9%; in experiment [2] it was -11.5%; in experiment [3], 15.2%; in experiment [4] it was 11.3%; in experiment [5], 9.55%; in experiment [6], 18.2%.

Regarding `O=C(CC(=O)C(F)(F)F)c1cccs1.O=C(CC(=O)C(F)(F)F)c1cccs1.O=C(CC(=O)C(F)(F)F)c1cccs1.[Gd]`, the growth inhibition in experiment [1] is 29.8%; in experiment [2] it was 26.2%; in experiment [3], 26.9%; in experiment [4], -3.25%; in experiment [5] it was 44%; in experiment [6], 15.9%.

In the case of `C(=C\c1cccs1)/CN1CCC2CCC(C2)C1` (stereo not given), the growth inhibition in experiment [1] is -3.25%; in experiment [2] it was -4.15%; in experiment [3], 2.1%; in experiment [4] it was -17.1%; in experiment [5], 6.35%; in experiment [6] it was -10.8%.

Regarding `c1ccc(CC[N+]23CC[N+](CCc4ccccc4)(CC2)C3)cc1`, the growth inhibition in experiment [1] was 27.9%; in experiment [2] it was 3.2%; in experiment [3], 1.4%; in experiment [4] it was -25.6%; in experiment [5], 4.5%; in experiment [6], 16%.

For `CN1C2CCC1CC1(C2)SCCS1`, the growth inhibition in experiment [1] was 2.5%; in experiment [2] it was 3.85%; in experiment [3], 3.1%; in experiment [4] it was 6.2%; in experiment [5], 6.85%; in experiment [6], 4.45%.

As to `CC(O)c1ccc(Br)cc1` (stereo not given), the growth inhibition in experiment [1] was -7.95%; in experiment [2] it was 13.3%; in experiment [3], 3.55%; in experiment [4], -72.4%; in experiment [5], -1.45%; in experiment [6], 16%.

Turning to `O=C(Cc1ccccc1)OCC1CCCO1` (stereo not given), the growth inhibition in experiment [1] is 18.2%; in experiment [2] it was -6.6%; in experiment [3], -3.45%; in experiment [4], -25.7%; in experiment [5] it was -17.8%; in experiment [6], 10.5%.
